Some test systems named below: T-47D breast; BT-549 breast; MDA-MB-435 melanoma; SW-620 colon; MCF7 breast; HCT-116 colon; HCC-2998 colon; KM12 colon.
Test in all cases: NCI-60 one-dose screen, 48 h (100 = growth as untreated, 0 = no growth, -100 = all killed)
What all share (settings): 10 µM unless noted

Compounds without any hit were thinned out: in the full panel of roughly 83,000, 20% have a hit.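 In brief: 96-well plates, 48 h treatment, single concentration, percent growth endpoint.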 A number with no mark means an inactive call. The source made the active and inactive calls. The calls were made as follows: active = growth percent below 10; inactive = the rest.

Regarding `O=C1Nc2ccccc2/C1=C\c1c(-c2ccc(F)cc2)nc2ccccn12`, the growth was 60.6% in the experiment with T-47D breast; 69.6% in the experiment on BT-549 breast; -21.1% (active) in the experiment with MDA-MB-435 melanoma; 64.5% in the experiment on SW-620 colon; 62.8% with MCF7 breast; 64.2% in the experiment with HCT-116 colon. For the same molecule, the results for the growth with HCC-2998 colon and in the experiment on KM12 colon were 130% and 46.3%, respectively.

`CC(C)N1C(=O)S/C(=C2/SC(=O)N(C(C)C)C2=O)C1=O`: the growth in the experiment with T-47D breast is 104%; in the experiment on BT-549 breast, 93.6%; in the experiment on MDA-MB-435 melanoma, 100%; in the experiment on SW-620 colon, 102%; with MCF7 breast it was 97.9%; in the experiment with HCT-116 colon, 105%. Moreover, the growth is 104% with HCC-2998 colon and 99.9% in the experiment on KM12 colon.

As for `COC(=O)C1=C(C(=O)ON)[C@@H]2C=C[C@@]1([C@@H](Cc1ccccc1)Nc1ccccc1)O2`, the growth was -35.9% (active) in the experiment with T-47D breast; 118% with BT-549 breast; 101% in the experiment with MDA-MB-435 melanoma; -71.2% (active) in the experiment with SW-620 colon; 90.8% in the experiment with MCF7 breast; -77.7% (active) in the experiment on HCT-116 colon. In addition, the growth is 93.6% in the experiment with HCC-2998 colon and 96.5% with KM12 colon.

For the molecule `COc1ccc(/C=C2\COc3ccc(-c4ccccc4)cc3C2=O)c(OC)c1`, the growth was 68.1% in the experiment with T-47D breast; 91.2% in the experiment with BT-549 breast; 119% in the experiment with MDA-MB-435 melanoma; 92.9% in the experiment with SW-620 colon; 76.9% in the experiment on MCF7 breast; 75.7% in the experiment on HCT-116 colon. The figures for the growth in the experiment on HCC-2998 colon and in the experiment on KM12 colon were 75.4% and 97.7%, respectively.

For the molecule `Cn1c(-c2c(N)n(CCCN3CCOCC3)c3nc(C#N)c(C#N)nc23)nc2ccccc21`, the growth in the experiment on T-47D breast was 49.9%; with BT-549 breast, 35.6%; in the experiment with MDA-MB-435 melanoma, 79.3%; with SW-620 colon, 39.7%; with MCF7 breast, 52.9%; in the experiment with HCT-116 colon, 22.7%. The growth in the experiment on HCC-2998 colon was 80%; in the experiment on KM12 colon it was 75.6%.

As to `COc1cc(F)c(/C=C/c2cc(/C=C/c3cc(OC)c(OC)cc3F)on2)cc1OC`, the growth in the experiment with T-47D breast is 79%; in the experiment on BT-549 breast, 91.4%; with MDA-MB-435 melanoma, 7.63% (active); with SW-620 colon, 80.4%; with MCF7 breast it was 70.6%; with HCT-116 colon, 60.3%. Moreover, the growth in the experiment with HCC-2998 colon was 91.9%; with KM12 colon, 54.6%.

With `Cc1ccc(-c2nc3ccccn3c2/C=C2/C(=O)Nc3cc(Cl)ccc32)cc1`, the growth with T-47D breast was 74.6%; in the experiment with BT-549 breast, 70.9%; in the experiment on MDA-MB-435 melanoma it was -12.7% (active); in the experiment on SW-620 colon, 49%; in the experiment on MCF7 breast it was 33.5%; with HCT-116 colon it was 26.5%. The results for the growth in the experiment on HCC-2998 colon and in the experiment on KM12 colon were 92.2% and 31.9%, respectively.

In the case of `O=C1Nc2cc(-c3ccc(NC(=O)C4CC4)cc3)ccc2/C1=C/c1ccc[nH]1`, the growth with T-47D breast was 21.7%; with BT-549 breast, 104%; in the experiment on MDA-MB-435 melanoma, 99.9%; in the experiment on SW-620 colon, 113%; in the experiment with MCF7 breast, 12.8%; in the experiment on HCT-116 colon, 104%. Moreover, the growth in the experiment on HCC-2998 colon was 111%; with KM12 colon, 39.8%.

Regarding `COc1ccc2nc(-c3ccc(-c4noc(-c5cc(OC)c(OC)c(OC)c5)n4)cc3)[nH]c2c1`, the growth with T-47D breast was 83.8%; in the experiment with BT-549 breast it was 26.8%; with MDA-MB-435 melanoma, 39.1%; with SW-620 colon it was 63.8%; in the experiment with MCF7 breast, 41.3%; in the experiment with HCT-116 colon, 33%. For the same molecule, the growth in the experiment with HCC-2998 colon is 111%; in the experiment with KM12 colon, 55.4%.

Turning to `O=C(NO)c1ccc(-n2nc(-c3ccccc3)c3ccccc32)cc1`, the growth in the experiment with T-47D breast is 37.3%; in the experiment on BT-549 breast, 67.2%; in the experiment with MDA-MB-435 melanoma, 84.7%; in the experiment with SW-620 colon, 41.2%; in the experiment with MCF7 breast it was 22.4%; with HCT-116 colon, 7.64% (active). Besides, the growth in the experiment on HCC-2998 colon was 44.1%; with KM12 colon it was 71.8%.

For `Nc1ccccc1NC(=O)c1ccc(-n2nc(-c3ccccc3)c3ccccc32)cc1`, the growth with T-47D breast is 76.9%; in the experiment on BT-549 breast it was -92.3% (active); with MDA-MB-435 melanoma it was 92.2%; with SW-620 colon, 84.8%; in the experiment with MCF7 breast, 57.1%; in the experiment with HCT-116 colon, 58.1%. Moreover, the growth was 104% in the experiment with HCC-2998 colon and 91.4% with KM12 colon.

For the molecule `C=C1C(=O)O[C@H]2[C@H]1CC/C(COC(=O)NCC(C)c1ccc(CC(C)C)cc1)=C\CC[C@@]1(C)O[C@@H]21` (stereo partly drawn), the growth is -50% (active) in the experiment on T-47D breast; -42.4% (active) with BT-549 breast; -88.7% (active) in the experiment with MDA-MB-435 melanoma; -58.7% (active) with SW-620 colon; 13.7% in the experiment with MCF7 breast; -83% (active) with HCT-116 colon. Moreover, the growth in the experiment with HCC-2998 colon was 59.5%; with KM12 colon it was -3.31% (active).

With `Cn1ccnc1C(=O)/C=C/c1ccc(CC(=O)NC2CCCCC2)cc1`, the growth with T-47D breast is 47.9%; with BT-549 breast it was 54.1%; in the experiment on MDA-MB-435 melanoma, 54.1%; in the experiment with SW-620 colon, 23.1%; in the experiment with MCF7 breast, 44.3%; with HCT-116 colon, 21.5%. The growth was 100% with HCC-2998 colon and 28.9% in the experiment with KM12 colon.

On to `CCCCCCCCCCCCCCCC[N+]1(C)CCN(SN2CC[N+](C)(CCCCCCCCCCCCCCCC)CC2)CC1`, for which the growth in the experiment with T-47D breast is 102%; in the experiment on BT-549 breast it was 87.7%; in the experiment with MDA-MB-435 melanoma, 95.7%; with SW-620 colon it was 57.7%; with MCF7 breast, 76.9%; in the experiment with HCT-116 colon, 31.6%. Further, the figures for the growth in the experiment on HCC-2998 colon and with KM12 colon were 70% and 78.2%, respectively.

Regarding `O=C(Cc1ccc(/C=C/C(=O)c2nccs2)cc1)Nc1ccccc1`, the growth is 92.8% in the experiment on T-47D breast; 93% with BT-549 breast; 100% in the experiment on MDA-MB-435 melanoma; 51.9% in the experiment with SW-620 colon; 84.4% in the experiment with MCF7 breast; -43.8% (active) in the experiment on HCT-116 colon. In addition, the values for the growth in the experiment on HCC-2998 colon and in the experiment with KM12 colon were 105% and 70.7%, respectively.

Turning to `COc1cc2nc(-c3ccc(C(F)(F)F)cc3)cc(OCCN3CCCCC3)c2cc1OC`, the growth was 85.1% in the experiment on T-47D breast; 40.4% in the experiment with BT-549 breast; 90.5% in the experiment on MDA-MB-435 melanoma; 98.8% in the experiment with SW-620 colon; 79.5% in the experiment on MCF7 breast; 45.8% in the experiment with HCT-116 colon. Further, the growth is 76.7% in the experiment on HCC-2998 colon and 80.3% in the experiment on KM12 colon.

The values are drawn from PubChem BioAssay (NCI).
